# Results filed as inconclusive are left out. Activity calls are given as the source filed them. The calls were made as follows, unless noted: active = hit-call score of the fitted dose curve at least 0.9, where 1 is the maximum; inconclusive = response in the unintended direction; inactive = score below 0.9.
# Biological target: human Norepinephrine Transporter (NET), SLC6A2 (gene 6530) (UniProt P23975)
# Test: NVS_TR_hNET: NovaScreen (NVS) Transporter Assay for human Norepinephrine Transporter (NET) (AID 2283377);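 also: cell-free membrane protein extracted from CHO cells expressing human NET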;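 as to AC50: displacement of radioligand from human NET seen as loss of scintillation signal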
# Outline: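 Single-concentration duplicate screen at 25 uM, then concentration-response for actives; displacement of specific radioligand from human NET in CHO membrane extracts, filter-based scintillation detection at 1 h relative to DMSO.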
# human Norepinephrine Transporter (NET), SLC6A2 (gene 6530), sequence (P23975 whole entry, looked up): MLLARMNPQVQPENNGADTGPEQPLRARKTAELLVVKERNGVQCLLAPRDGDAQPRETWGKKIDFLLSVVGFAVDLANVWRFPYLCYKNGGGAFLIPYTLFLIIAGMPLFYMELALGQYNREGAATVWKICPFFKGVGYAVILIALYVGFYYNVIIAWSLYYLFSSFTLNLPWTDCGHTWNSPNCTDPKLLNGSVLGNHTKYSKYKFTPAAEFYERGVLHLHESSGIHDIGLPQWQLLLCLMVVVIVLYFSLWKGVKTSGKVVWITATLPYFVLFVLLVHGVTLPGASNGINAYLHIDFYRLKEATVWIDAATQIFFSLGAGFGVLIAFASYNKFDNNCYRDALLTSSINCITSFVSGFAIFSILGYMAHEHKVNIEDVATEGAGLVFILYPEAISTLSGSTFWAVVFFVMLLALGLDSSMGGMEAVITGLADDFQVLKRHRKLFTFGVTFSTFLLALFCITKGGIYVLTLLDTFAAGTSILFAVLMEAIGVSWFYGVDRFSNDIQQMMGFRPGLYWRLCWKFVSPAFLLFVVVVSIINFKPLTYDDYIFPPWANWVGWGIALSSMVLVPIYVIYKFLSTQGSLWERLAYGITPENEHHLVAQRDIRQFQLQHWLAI
Structure (SMILES),AC50,outcome
CCOC(=O)C(SP(=S)(OC)OC)c1ccccc1 (stereo not drawn),9.9 µM (active),
CCCCCCCCCCCCc1cccc(S(=O)(=O)O)c1,18.7 µM (active),
CC1(C)[C@H](C(=O)O[C@H](C#N)c2cccc(Oc3ccccc3)c2)[C@@H]1/C=C(\Cl)C(F)(F)F,,inactive
BrCC(Br)c1ccccc1 (stereo not drawn),,inactive
O=C(O)C1(c2ccc3c(c2)OC[C@H](Cc2ccc(-c4ccccc4)cc2)[C@H]3O)CCCC1,5.29 µM (active),
N#Cc1ccccc1N,,inactive
Cc1ccc(OP(=O)(Oc2ccc(C)cc2C)Oc2ccc(C)cc2C)c(C)c1,1.47 µM (active),

# Biological target: Agonist Androgen Response Element (ARE), AR (gene 367) (UniProt P10275)
# Test: OT_AR_ARELUC_AG_1440: Odyssey Thera (OT) 24-hour CHO-K1 Luciferase Assay for Agonist Androgen Response Element (ARE) (AID 2283379)
# Outline: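 Readout: luciferase bioluminescence from CHO-K1 ARE-luc cells, measured 24 h post-dosing; agonism = increased mean luminescence vs DMSO controls, fitted in positive direction.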
# Agonist Androgen Response Element (ARE), AR (gene 367), sequence (P10275 whole entry, looked up): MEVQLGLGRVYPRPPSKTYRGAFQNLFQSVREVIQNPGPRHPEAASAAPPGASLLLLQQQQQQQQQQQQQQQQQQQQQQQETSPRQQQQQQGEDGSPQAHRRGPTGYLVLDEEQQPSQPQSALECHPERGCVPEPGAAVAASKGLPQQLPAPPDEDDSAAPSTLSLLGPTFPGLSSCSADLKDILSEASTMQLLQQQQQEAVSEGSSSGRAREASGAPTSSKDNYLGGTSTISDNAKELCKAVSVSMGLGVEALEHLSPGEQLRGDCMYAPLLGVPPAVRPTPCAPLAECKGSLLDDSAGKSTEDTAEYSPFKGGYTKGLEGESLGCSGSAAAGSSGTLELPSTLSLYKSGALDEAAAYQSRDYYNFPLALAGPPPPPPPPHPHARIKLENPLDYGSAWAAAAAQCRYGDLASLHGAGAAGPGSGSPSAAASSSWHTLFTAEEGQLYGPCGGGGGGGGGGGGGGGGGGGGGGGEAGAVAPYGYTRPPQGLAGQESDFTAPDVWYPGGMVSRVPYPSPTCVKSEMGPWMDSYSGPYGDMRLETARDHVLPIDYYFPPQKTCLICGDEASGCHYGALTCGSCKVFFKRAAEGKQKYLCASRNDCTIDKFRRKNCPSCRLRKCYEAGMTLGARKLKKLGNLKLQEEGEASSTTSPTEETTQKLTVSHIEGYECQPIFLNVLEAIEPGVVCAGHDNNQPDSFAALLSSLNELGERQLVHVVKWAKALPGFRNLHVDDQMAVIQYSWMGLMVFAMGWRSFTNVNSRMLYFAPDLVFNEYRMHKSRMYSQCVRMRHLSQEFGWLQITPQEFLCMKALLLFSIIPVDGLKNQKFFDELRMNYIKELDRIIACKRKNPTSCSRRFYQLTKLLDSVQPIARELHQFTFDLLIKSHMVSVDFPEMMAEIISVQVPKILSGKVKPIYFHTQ
Structure (SMILES),outcome,AC50
N#CCC#N,inactive,
O=C(NC(=O)c1c(F)cccc1F)Nc1cc(Cl)c(OC(F)(F)C(F)C(F)(F)F)cc1Cl (stereo not drawn),inactive,
CNC(=O)O/N=C/C(C)(C)S(C)(=O)=O,,0.623 µM (active)
C=CC(Cl)CCl (stereo not drawn),inactive,
Cc1cc(Cl)ccc1OCCCC(=O)O,inactive,

# Biological target: Estrogen receptor beta (Homo sapiens) (UniProt Q92731)
# Test: OT_ER_ERbERb_1440: Odyssey Thera (OT) 24-hour HEK293T Protein-Complementation Assay for Estrogen Receptor-beta/-beta Homodimer (AID 2283380);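 also: fluorescence gain from ER beta LBD homodimer complementation read by laser scanning cytometry; scored as signal increase over DMSO baseline for both agonists and antagonists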
# Outline: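 Fluorescence increase, nuclear for agonists or whole-cell for antagonists, relative to DMSO vehicle, quantified by laser scanning cytometer after fixation and Draq5 staining. Readout from 24 h treatment of HEK293T cells carrying complementation-paired ER beta LBD (aa 310-547).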
# Estrogen receptor beta (Homo sapiens), sequence (Q92731 whole entry, looked up, the tested form may be a part): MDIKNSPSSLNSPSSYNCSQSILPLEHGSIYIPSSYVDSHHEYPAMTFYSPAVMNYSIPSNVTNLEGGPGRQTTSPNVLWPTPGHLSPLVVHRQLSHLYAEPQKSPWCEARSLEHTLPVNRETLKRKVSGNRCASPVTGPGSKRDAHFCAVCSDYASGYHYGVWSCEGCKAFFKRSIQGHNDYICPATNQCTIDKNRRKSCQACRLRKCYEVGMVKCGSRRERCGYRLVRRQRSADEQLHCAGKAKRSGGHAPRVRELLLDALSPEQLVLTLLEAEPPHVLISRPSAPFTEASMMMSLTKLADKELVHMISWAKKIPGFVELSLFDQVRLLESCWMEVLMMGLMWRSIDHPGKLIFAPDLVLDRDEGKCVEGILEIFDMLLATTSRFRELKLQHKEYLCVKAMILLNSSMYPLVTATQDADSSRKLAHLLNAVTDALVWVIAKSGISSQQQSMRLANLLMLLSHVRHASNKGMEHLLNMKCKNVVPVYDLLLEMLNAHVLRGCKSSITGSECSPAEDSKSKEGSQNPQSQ
Structure (SMILES),outcome,AC50
N#CCC#N,inactive,
O=C(NC(=O)c1c(F)cccc1F)Nc1cc(Cl)c(OC(F)(F)C(F)C(F)(F)F)cc1Cl (stereo not drawn),inactive,
O=CCCl,inactive,
CCC[CH2][Sn]([CH2]CCC)([CH2]CCC)[CH2]CCC,inactive,
CNC(=O)O/N=C/C(C)(C)S(C)(=O)=O,inactive,
N#Cc1cccnc1,inactive,
O=C(NC(=O)c1c(F)cccc1F)Nc1ccc(Cl)cc1,inactive,
CCCSP(=S)(OCC)Oc1ccc(SC)cc1 (stereo not drawn),inactive,
O=C(O)COc1ccc(Cl)cc1,inactive,
CC1(C)[C@H](C(=O)O[C@H](C#N)c2cccc(Oc3ccccc3)c2)[C@@H]1/C=C(\Cl)C(F)(F)F,inactive,
C=CC(Cl)CCl (stereo not drawn),inactive,
O=[N+]([O-])c1ccccc1O,inactive,
CCC[CH2][Sn]([Cl])([Cl])[CH2]CCC,inactive,
CC(C)=CC1C(C(=O)OCc2cccc(Oc3ccccc3)c2)C1(C)C (stereo not drawn),inactive,
Cc1cc(Cl)ccc1OCCCC(=O)O,inactive,
CC(O)(CS(=O)(=O)c1ccc(F)cc1)C(=O)Nc1ccc(C#N)c(C(F)(F)F)c1 (stereo not drawn),,1.75 µM (active)
Cc1cc(Cl)ccc1OC(C)C(=O)O (stereo not drawn),inactive,
CCOc1ccc(N)cc1,inactive,

# Biological target: Estrogen receptor (Homo sapiens) (UniProt P03372)
# Test: OT_ERa_GFPERaERE_0480: Odyssey Thera (OT) 8-hour HeLa Transcription Induction Assay for Estrogen Receptor (AID 2283381; active = hit-call score of the fitted dose curve at least 0.9, where 1 is the maximum; inactive = score below 0.9)
# Outline: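 Fluorescence microscopy with high-content image analysis measures ERE-driven GFP induction in HeLa cells at 8 h post-dose. Increases fitted against DMSO baseline.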
# Estrogen receptor (Homo sapiens), sequence (P03372 whole entry, looked up): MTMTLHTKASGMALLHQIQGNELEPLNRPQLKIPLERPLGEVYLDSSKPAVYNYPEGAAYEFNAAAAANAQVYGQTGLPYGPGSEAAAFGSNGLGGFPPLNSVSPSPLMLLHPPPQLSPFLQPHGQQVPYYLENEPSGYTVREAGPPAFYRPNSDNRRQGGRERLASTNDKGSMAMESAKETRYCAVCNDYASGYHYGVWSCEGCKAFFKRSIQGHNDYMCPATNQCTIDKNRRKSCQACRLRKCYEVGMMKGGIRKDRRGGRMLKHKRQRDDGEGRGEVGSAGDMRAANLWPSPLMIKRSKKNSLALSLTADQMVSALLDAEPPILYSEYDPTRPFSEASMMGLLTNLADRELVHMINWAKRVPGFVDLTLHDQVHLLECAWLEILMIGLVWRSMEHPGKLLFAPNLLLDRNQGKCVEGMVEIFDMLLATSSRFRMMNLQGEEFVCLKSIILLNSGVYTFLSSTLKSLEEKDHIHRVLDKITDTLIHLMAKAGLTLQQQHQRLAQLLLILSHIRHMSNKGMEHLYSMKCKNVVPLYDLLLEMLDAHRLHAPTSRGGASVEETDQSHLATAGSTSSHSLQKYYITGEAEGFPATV
Structure (SMILES),outcome,AC50
N#CCC#N,inactive,
O=C(NC(=O)c1c(F)cccc1F)Nc1cc(Cl)c(OC(F)(F)C(F)C(F)(F)F)cc1Cl (stereo not drawn),inactive,
O=CCCl,inactive,
CNC(=O)O/N=C/C(C)(C)S(C)(=O)=O,inactive,
N#Cc1cccnc1,inactive,
O=C(NC(=O)c1c(F)cccc1F)Nc1ccc(Cl)cc1,inactive,
CCCSP(=S)(OCC)Oc1ccc(SC)cc1 (stereo not drawn),inactive,
O=C(O)COc1ccc(Cl)cc1,inactive,
CCC[CH2][Sn]([Cl])([Cl])[CH2]CCC,,1.76 µM (active)
CC(C)=CC1C(C(=O)OCc2cccc(Oc3ccccc3)c2)C1(C)C (stereo not drawn),inactive,
CC(O)(CS(=O)(=O)c1ccc(F)cc1)C(=O)Nc1ccc(C#N)c(C(F)(F)F)c1 (stereo not drawn),,12.8 µM (active)
Cc1cc(Cl)ccc1OC(C)C(=O)O (stereo not drawn),inactive,
CCOc1ccc(N)cc1,inactive,

# Biological target: Estrogen receptor (Homo sapiens) (UniProt P03372)
# Test: OT_ERa_GFPERaERE_0120: Odyssey Thera (OT) 2-hour HeLa Transcription Induction Assay for Estrogen Receptor (AID 2283382)
# Outline: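 Fluorescence-microscopy images of the GFP-ERα/ERE reporter, scored by high-content image algorithms, give the readout. HeLa exposure lasted 2 h, and only signal increase over DMSO was fitted.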
Structure (SMILES),outcome,AC50
N#CCC#N,inactive,
O=C(NC(=O)c1c(F)cccc1F)Nc1cc(Cl)c(OC(F)(F)C(F)C(F)(F)F)cc1Cl (stereo not drawn),inactive,
O=CCCl,inactive,
CNC(=O)O/N=C/C(C)(C)S(C)(=O)=O,inactive,
N#Cc1cccnc1,inactive,
O=C(NC(=O)c1c(F)cccc1F)Nc1ccc(Cl)cc1,inactive,
CCCSP(=S)(OCC)Oc1ccc(SC)cc1 (stereo not drawn),inactive,
O=C(O)COc1ccc(Cl)cc1,inactive,
CCC[CH2][Sn]([Cl])([Cl])[CH2]CCC,,3.3 µM (active)
CC(C)=CC1C(C(=O)OCc2cccc(Oc3ccccc3)c2)C1(C)C (stereo not drawn),inactive,
CC(O)(CS(=O)(=O)c1ccc(F)cc1)C(=O)Nc1ccc(C#N)c(C(F)(F)F)c1 (stereo not drawn),inactive,
Cc1cc(Cl)ccc1OC(C)C(=O)O (stereo not drawn),inactive,
CCOc1ccc(N)cc1,inactive,

# Biological target: Bile acid receptor (Homo sapiens) (UniProt Q96RI1)
# Test: OT_FXR_FXRSRC1_0480: Odyssey Thera (OT) 8-hour HEK293T Protein-Complementation Assay for Farnesoid X receptor/SRC-1 Co-activator (AID 2283383)
# Outline: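 Binding of FXR to coactivator SRC-1 was read as fluorescence from a reconstituted split reporter in HEK293T cells, 8 h after chemical addition. Only increases in signal versus DMSO were fit.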
# Bile acid receptor (Homo sapiens), sequence (Q96RI1 whole entry, looked up): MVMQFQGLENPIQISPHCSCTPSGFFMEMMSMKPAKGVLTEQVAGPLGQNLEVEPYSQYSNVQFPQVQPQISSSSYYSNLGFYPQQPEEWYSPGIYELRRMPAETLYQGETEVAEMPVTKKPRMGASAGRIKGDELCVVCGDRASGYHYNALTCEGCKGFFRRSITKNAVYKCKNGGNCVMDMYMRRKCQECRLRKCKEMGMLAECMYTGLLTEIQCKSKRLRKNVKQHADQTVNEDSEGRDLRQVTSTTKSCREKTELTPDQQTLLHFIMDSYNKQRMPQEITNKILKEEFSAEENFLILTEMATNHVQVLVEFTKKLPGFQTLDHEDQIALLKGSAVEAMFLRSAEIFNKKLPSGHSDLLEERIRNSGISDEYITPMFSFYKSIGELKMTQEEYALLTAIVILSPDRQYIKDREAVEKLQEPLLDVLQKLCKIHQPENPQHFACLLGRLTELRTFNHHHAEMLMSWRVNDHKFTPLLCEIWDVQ
Structure (SMILES),AC50,outcome
O=C(NC(=O)c1c(F)cccc1F)Nc1cc(Cl)c(OC(F)(F)C(F)C(F)(F)F)cc1Cl (stereo not drawn),50 µM (active),
O=C(NC(=O)c1c(F)cccc1F)Nc1ccc(Cl)cc1,,inactive
CCCSP(=S)(OCC)Oc1ccc(SC)cc1 (stereo not drawn),22.8 µM (active),
CC1(C)[C@H](C(=O)O[C@H](C#N)c2cccc(Oc3ccccc3)c2)[C@@H]1/C=C(\Cl)C(F)(F)F,,inactive
O=C(O)C1(c2ccc3c(c2)OC[C@H](Cc2ccc(-c4ccccc4)cc2)[C@H]3O)CCCC1,77 µM (active),
CC(C)=CC1C(C(=O)OCc2cccc(Oc3ccccc3)c2)C1(C)C (stereo not drawn),,inactive
Cc1cc(Cl)ccc1OCCCC(=O)O,,inactive

# Biological target: Bile acid receptor (Homo sapiens) (UniProt Q96RI1)
# Test: OT_FXR_FXRSRC1_1440: Odyssey Thera (OT) 24-hour HEK293T Protein-Complementation Assay for Farnesoid X receptor/SRC-1 Co-activator (AID 2283384)
# Outline: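 Protein-fragment complementation: FXR and SRC-1 fused to reporter fragments that reassemble on interaction, read by fluorescence intensity. Human HEK293T cells measured 24 h post-dose; positive-direction fit versus DMSO.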
Structure (SMILES),AC50,outcome
O=C(NC(=O)c1c(F)cccc1F)Nc1cc(Cl)c(OC(F)(F)C(F)C(F)(F)F)cc1Cl (stereo not drawn),43.7 µM (active),
CCC[CH2][Sn]([CH2]CCC)([CH2]CCC)[CH2]CCC,11.8 µM (active),
N#Cc1cccnc1,,inactive
O=C(NC(=O)c1c(F)cccc1F)Nc1ccc(Cl)cc1,,inactive
CCCSP(=S)(OCC)Oc1ccc(SC)cc1 (stereo not drawn),,inactive
CC1(C)[C@H](C(=O)O[C@H](C#N)c2cccc(Oc3ccccc3)c2)[C@@H]1/C=C(\Cl)C(F)(F)F,,inactive
O=C(O)C1(c2ccc3c(c2)OC[C@H](Cc2ccc(-c4ccccc4)cc2)[C@H]3O)CCCC1,90 µM (active),
CC(C)=CC1C(C(=O)OCc2cccc(Oc3ccccc3)c2)C1(C)C (stereo not drawn),12.3 µM (active),
Cc1cc(Cl)ccc1OCCCC(=O)O,,inactive
CCOc1ccc(N)cc1,46.8 µM (active),

# From PubChem BioAssay (EPA / NIEHS)
